Lmaj promast: Leishmania major promastigote growth inhibition, primary screen | Leishmania major promastigotes, resazurin fluorescence viability | inhibition, % at 10 µM | 200,000 tested, 9% active; in the data active = inhibition above about 50%;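 also: promastigotes grown with compound for 44 hours at 28 °C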
Ins promoter up: insulin promoter activators in MIN6 cells, imaging, high-content screening, mouse beta cells. MIN6 insulin promoter-GFP reporter; active compounds read high. 190,000 tested, 0.3% active. AID 1625, 2009. z-score at 5 µM;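 active = z-score above 3 at 5 µM with at least 500 cells counted in the well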
Cl transport mod: KCC2 cotransporter modulators, thallium flux, primary screen, cell-based, HEK293 KCC2, FluoZin-2 fluorescence, MLSMR; Solute carrier family 12 member 5 (Homo sapiens), Q9H2X9; KCC2 cells, thallium flux FluoZin-2 fluorescence; B-score of Tl+ flux slope (higher = more flux/activation; lower = inhibition) at 10 µM; 190,000 tested, 2.2% active; AID 1456, 2008;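 active = thallium flux slope and its plate-corrected score both differing from the plate sample mean at a set confidence after two filtering rounds, in either direction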;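 also: slope of fluorescence scaled to starting intensity during 10 to 20 s after thallium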
ROMK primary: ROMK potassium channel modulators, primary screen, cell-based, thallium flux, MLSMR library; B-score at 10 µM; ATP-sensitive inward rectifier potassium channel 1 (Homo sapiens), P48048; 130,000 tested, 2% active; Tet-inducible ROMK, thallium flux fluorescence; actives lie on both sides;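 active = signal ratio slope over the read window, or its plate-corrected B-score, at least 3 SD from the plate mean, either direction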;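 also: B-score of the F/F0 ratio slope over 7 to 12 s after thallium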
Target sequence (P48048 whole entry, looked up): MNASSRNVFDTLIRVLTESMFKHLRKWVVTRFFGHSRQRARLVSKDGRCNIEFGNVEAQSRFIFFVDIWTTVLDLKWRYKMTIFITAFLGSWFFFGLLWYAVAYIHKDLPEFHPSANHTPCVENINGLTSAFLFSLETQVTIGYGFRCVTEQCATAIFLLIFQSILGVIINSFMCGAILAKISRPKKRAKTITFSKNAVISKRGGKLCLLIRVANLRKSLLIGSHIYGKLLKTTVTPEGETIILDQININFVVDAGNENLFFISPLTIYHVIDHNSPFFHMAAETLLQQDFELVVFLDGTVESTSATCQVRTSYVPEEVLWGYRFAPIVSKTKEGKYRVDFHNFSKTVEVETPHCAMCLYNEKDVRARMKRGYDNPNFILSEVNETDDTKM
Insulin prom inh: inhibitors of insulin promoter-driven GFP, primary screen, imaging, TRM-6 cells (human fetal islet line), eGFP reporter, cell count | reporter expression induced with tamoxifen | inhibition, % at 2 µM | 130,000 tested, 0.9% active | AID 1273, 2008;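 active = inhibition above the mean plus 3 SD, with well images judged a real hit on visual review, cut at about 60% in these data, passing the limit was not always enough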
WT yeast gro inh: growth inhibition of WT strain, primary screen, mitochondrial fusion inhibitor project, WT and mutant strains, chemical genetic. mitochondrial fusion phenotypic screen. inhibition, % at 10 µM. 190,000 tested, 2.1% active; in the data active = inhibition above about 58%; tested in S. cerevisiae
Active calls of the source: *; i = inactive; ? = inconclusive; nt = no result given. Most compounds without a hit are left out; they make up all but 12% or so of the library.

SMILES	Lmaj promast	Ins promoter up	Cl transport mod	ROMK primary	Insulin prom inh	WT yeast gro inh
COc1ccc(-c2cc(=O)[nH][nH]2)cc1	75.7*	0.26	0.733	-0.196	-29.0	-5.0
COc1ccc(CNC(=O)CSc2cccc3cccnc23)cc1	nt	0.76	0.00252	0.964	nt	nt
Cc1cccc(-n2ncc3c(N)ncnc32)c1	-4.8	nt	-0.162	nt	nt	-14.8
O=C(c1ccccc1)c1ccc(OCCOCCN2CCN(Cc3ccccc3)CC2)cc1	56.1*	-1.16	-1.26	-1.29	nt	28.5
CCOc1ccc2[nH]c(O)c(NC(C)=O)c2c1	-10.3	-0.47	-0.652	0.018	-20.8	21.3
OCCNc1c2ccccc2nc2ccccc12	99.9*	-0.13	0.0724	0.578	nt	1.7
Cc1ccc(C)c(NC(=O)c2nc(-c3ccccc3)n(-c3ccccc3)n2)c1	34.7	-1.83	-0.64	0.34	nt	17.6
CCCn1c(SCC(=O)Nc2ccccc2N2CCOCC2)nc2c1c(=O)n(C)c(=O)n2C	2.1	nt	-0.0764	-0.383	37.5	-5.8
COCCn1c(SCC(=O)c2cccc(OC)c2)nnc1-c1ccco1	-4.1	0.69	-0.323	-0.913	40.7	20.1
Cc1ccccc1CNC(=O)c1ccc(Cl)c([N+](=O)[O-])c1	27.9	0.68	-0.621	-2.03	-100.0	46.2
Cc1cc2ccccn2c1C(=O)c1cc([N+](=O)[O-])cc([N+](=O)[O-])c1	100.4*	0.05	-3.31	-2.52	nt	41.0
CSc1ccc(CN2C(=O)NC3(CCCCCCC3)C2=O)cc1	20.0	2.27	-0.635	-0.00597	nt	18.9
CC(C)=NNc1nc2c(c(=O)n(C)c(=O)n2C)n1CCc1ccccc1	9.2	4.22*	-0.461	-1.96	nt	11.3
c1ccc(NCc2cccnc2)cc1	13.0	-0.09	-0.755	nt	28.6	-18.5
CCCOC(=O)COC(=O)c1ccccc1NC(=O)c1ccccc1	-2.5	0.95	-1.18	nt	12.5	-4.1
CC1CCC2(CC1)NC(=S)N(C(C)(C)C)N2 (stereo not drawn)	nt	0.04	1.09	nt	nt	nt
COc1ccc(-n2nc([N+](=O)[O-])c(=NCCc3ccc(C)cc3)n2O)cc1	80.2*	-0.59	-0.506	-0.657	0.0	1.0
COCCNC(=O)COc1cccc(Oc2ccccc2)c1	-8.0	-0.14	nt	-0.308	12.5	16.6
Cc1ccc(Cl)cc1N1CCN(C(=O)CN2C(=O)c3cccc4cccc2c34)CC1	-0.5	nt	-0.435	-2.85*	60.0	1.4
CC(/C=C/c1cccc([N+](=O)[O-])c1)=N\NC(=O)c1ccncc1	55.4*	0.36	0.809	-0.189	nt	-12.6
CCOC(=O)C1(Cc2cccc(OC)c2)CCN(CC2CC=CCC2)CC1 (stereo not drawn)	92.0*	-0.13	-0.155	nt	nt	-2.7
N#Cc1nc(-c2ccco2)oc1NCc1ccc(F)cc1	4.1	-1.57	nt	0.0132	0.0	61.7*
CCCCCCCCn1c(=O)c(C(=O)OC)c(N)c2ccccc21	nt	-0.29	-2.35	nt	nt	nt
O=S(=O)(Cc1ccccc1)N1CCc2ccccc21	100.3*	0.72	nt	-0.732	-263.0	7.3
Nc1nc2nc(-c3ccc(F)cc3)cc(C(F)(F)F)n2n1	-4.2	0.4	-0.55	1.6	nt	14.8
SMILES	Lmaj promast	Ins promoter up	Cl transport mod	ROMK primary	Insulin prom inh	WT yeast gro inh
C=CCNC(=S)NNC(=O)COc1ccc(Cl)cc1Cl	-5.0	0.32	3.72	nt	nt	67.8*
CC(C)(C)SCCNC(=O)c1ccc(Cl)c([N+](=O)[O-])c1	2.3	0.49	-0.58	0.00952	nt	80.8*
COc1cccc(CNCc2cccc(Br)c2)c1OC	7.8	0.25	-2.11	0.131	nt	-12.3
COCCOC(=O)C1=C(C)NC(=O)NC1c1cn(-c2ccccc2)nc1-c1cccs1 (stereo not drawn)	-1.6	-0.15	0.46	0.00718	13.9	-31.1
CCC(=O)NC(c1ccc(OC)cc1)c1cc(Cl)c2cccnc2c1O (stereo not drawn)	98.2*	-0.39	0.0512	1.3	nt	-2.5
COc1ccc(NC(=O)CNc2cccc(C#N)c2)cc1Cl	3.0	nt	nt	0.108	42.9	71.2*
Cc1c(C)n(CC(O)CN2CCCCCC2)c2ccccc12 (stereo not drawn)	99.0*	-1.06	0.943	-2.06*	nt	23.6
O=c1sc(Nc2ccccc2)nc2ccccc12	-6.4	0.56	nt	-0.549	0.0	-7.9
CNc1oc(C)nc1S(=O)(=O)c1ccc(C)cc1	-1.4	0.19	nt	-1.8	-18.8	67.6*
Cc1ccc(NC(=O)C(Nc2cccc(C)c2)c2ccccc2)cc1 (stereo not drawn)	59.1*	-0.47	0.0299	0.695	22.2	70.4*
Cc1ccc(C(=O)N/C(=C/c2ccc(-c3cccc([N+](=O)[O-])c3)o2)C(=O)NC(C)(C)C)cc1	82.4*	-0.5	-0.184	-1.91	19.5	26.8
COC(=O)C1=C(C)N(C)C(C)=C(C(=O)OC)C1c1ccc(F)c(Br)c1	76.5*	-0.15	0.0677	nt	0.0	50.2
C=CCNc1nc(-c2cc3ccccc3o2)cs1	-3.7	0.08	1.07	nt	nt	41.2
COc1ccc(C(CC(=O)Nc2ccccc2OC)n2cccc2)cc1 (stereo not drawn)	54.4*	0.43	-0.327	nt	?	10.4
COc1ccc(CC(=O)Nc2cc(Cl)ccc2C(=O)O)cc1	15.0	0.32	-1.15	-0.139	50.0	-8.4
CCC(=O)NC(=S)Nc1ccccc1C(=O)OC	29.7	0.94	0.72	-0.00349	-11.1	20.0
CCOP(=O)(OCC)c1nc(/C=C/c2ccccc2)oc1NCc1ccccc1	10.9	0.25	-1.22	nt	35.1	83.3*
Cc1ccc(CNC(=O)C(Cc2ccccc2)NS(=O)(=O)c2cccs2)cc1 (stereo not drawn)	59.1*	-0.49	nt	-1.86	-96.4	43.0
CCCCNC(=S)NCCN1CCCCC1	-4.3	nt	-0.0254	-0.123	-2.9	-1.8
CC(=O)c1ccc(NC(=S)NCC(c2ccco2)N2CCCC2)cc1 (stereo not drawn)	2.2	-0.47	-0.465	-0.00809	nt	-9.8
COc1ccccc1C(=O)C1CCCN(Cc2ccc(Oc3ncccn3)cc2)C1 (stereo not drawn)	-1.5	-0.36	0.000258	0.0167	nt	-1.5
COc1ccccc1N1CCN(C(=O)Cn2c(=O)[nH]c3ccsc3c2=O)CC1	4.2	nt	0.0812	-0.442	-22.9	-2.8
Cn1c(=O)c2c(nc(CN3CCC(C(N)=O)CC3)n2Cc2ccccc2F)n(C)c1=O	0.6	0.01	nt	nt	nt	-6.8
CCOC(=O)C1CCN(C(=O)c2c(-c3c(Cl)cccc3Cl)noc2C)CC1	-6.9	0.31	0.697	nt	-15.0	12.8

Screens from PubChem BioAssay.
